High-throughput results: PubChem, several laboratories
An excerpt weighted towards active compounds, which were near 0.9% of everything screened.
PfHsp40 rescue: restores yeast growth despite PfHsp40 toxicity; S. cerevisiae expressing PfHsp40, growth rescue, ATP luminescence; growth rescue, % at 12.5 µM; 0.68% of 340,000 active; in the data active means growth rescue above about 28%, passing the limit was not always enough; inconclusive means no clear call, values can overlap the other calls;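 further: yeast W303a lacking pdr1 and pdr3 grown in galactose medium; growth measured after three days at 30 °C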
ugtP null kill: growth inhibition of S. aureus ugtP deletion strain; growth inhibition, % (concentration not given with the values); S. aureus RN4220 ugtP deletion, OD600 growth, 16 h; AID 1259309; 0.54% of 330,000 active; in the data active means growth inhibition above about 68%
BioA inh: BioA (M. tuberculosis) enzyme inhibition | purified M. tuberculosis BioA enzyme, plate reader | inhibition, % at 9.99 µM | AID 602481 | 0.096% of 360,000 active; in the data active means inhibition above about 40%; inconclusive means no clear call, values can overlap the other calls
Sa RN4220 lethal: kills Staphylococcus aureus RN4220; 0.33% of 330,000 active; S. aureus RN4220 growth, OD600, 16 h; AID 1259311; inhibition, % (concentration not given with the values); in the data active means inhibition above about 85%
Mtb betalactam: beta-lactam sensitization of Mtb H37Rv | inhibition, % at 25 µM | M. tuberculosis H37Rv growth with meropenem, percent inhibition | 0.27% of 330,000 active; call rule not given here;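 further: growth measured after seven days incubation then overnight dye step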
Each line names hits and unclear results; the compound was inactive in the other large screens.

C#CCOCCOCCOCCNc1nc(N2CCN(C(=O)C(Cc3ccc(O)cc3)n3cc(C(N)CC(C)C)nn3)CC2)nc(N2CCN(C(=O)C(C(C)CC)n3cc(C(N)CO)nn3)CC2)n1 (stereo not given)	none (no result: PfHsp40 rescue, BioA inh, Mtb betalactam)
COc1ccc(Cc2c(-c3ccc(C)cc3)nc3c(C)cc(Br)cn23)c(C)c1	none (no result: PfHsp40 rescue, ugtP null kill, Sa RN4220 lethal, Mtb betalactam)
COc1cc2c(cc1OC)CN(C(=O)c1ccc([N+](=O)[O-])o1)CC2	PfHsp40 rescue 63 (no result: BioA inh)
CN(C)S(=O)(=O)Oc1cccc(C(=O)Nc2cccc(Cl)c2)c1	none
CN(C)S(=O)(=O)c1ccc(C(=O)Nc2nnc(-c3ccc4c(c3)CCCC4)o2)cc1	ugtP null kill 99, Sa RN4220 lethal 98
O=C(O)c1ccccc1NC(c1ccccc1)c1ccc2cccnc2c1O (stereo not given)	PfHsp40 rescue 322 (no result: ugtP null kill, BioA inh, Sa RN4220 lethal, Mtb betalactam)
O=C(Nc1cccc(Cl)c1N1CCCC1)c1cc2ccccc2o1	ugtP null kill 89
COc1c2c(cc(O)c1C(C)=O)OC(C)(C)C=C2	none (no result: Mtb betalactam)
COC(=O)C1=C(c2ccc(F)cc2OCc2ccccc2)CC2CCC1N2C(=O)NCCCOC(C)C (stereo not given)	none (no result: PfHsp40 rescue, BioA inh, Mtb betalactam)
COc1ccc(-c2nnc(NC(=O)c3ccc(S(=O)(=O)N4CCc5ccccc5C4)cc3)o2)cc1	ugtP null kill 99
O=c1c(-c2cccc3ccccc23)[n+]([O-])c2ccccc2n1O	PfHsp40 rescue 80.6
O=C1CCN(CCc2ccccc2)CCN1C(CO)Cc1ccccc1 (stereo not given)	none (no result: PfHsp40 rescue, BioA inh, Mtb betalactam)
CC[C@]12C(=O)N(C)CC(C3C(=O)N(Cc4ccccc4)C(=O)C31)N2C(=O)c1ccc(Br)cc1 (stereo not given in full)	none (no result: PfHsp40 rescue, BioA inh, Mtb betalactam)
NS(=O)(=O)c1ccc(N2N=C(c3ccc(Br)cc3)CC2c2ccc(F)cc2)cc1 (stereo not given)	Sa RN4220 lethal 98.4
Cc1ccc2sc(N(CCCN(C)C)C(=O)c3ccc(S(=O)(=O)N4CCc5ccccc5C4)cc3)nc2c1C	PfHsp40 rescue 79.1
CCCNC(=O)N1C2CCC1C(C(=O)OC)=C(c1cccc(C#N)c1)C2 (stereo not given)	none (no result: PfHsp40 rescue, BioA inh, Mtb betalactam)
CC(C)Sc1cc(N2CCOCC2)nc(-c2ccccc2)n1	ugtP null kill 97.5 (no result: BioA inh)
c1ccc(Oc2ccc(-c3ccn[nH]3)cc2)cc1	none (no result: BioA inh)
CNC(CC(C)C)C(=O)NC1C(=O)NC(CC(N)=O)C(=O)NC2C(=O)NC3C(=O)NC(C(=O)NC(C(=O)O)c4cc(O)cc(O)c4-c4cc3ccc4O)C(O)c3ccc(c(Cl)c3)Oc3cc2cc(c3OC2OC(CO)C(O)C(O)C2OC2C[C@](C)(N)C(O)C(C)O2)Oc2ccc(cc2Cl)C1O (stereo not given in full)	ugtP null kill 99.9, Sa RN4220 lethal 100.7
O=C1CCCc2cc3c(cc21)CCCC3	PfHsp40 rescue 33.4 (no result: Mtb betalactam)
O=C(N/N=C/c1cc([N+](=O)[O-])ccc1O)C1CC1	none (no result: ugtP null kill, Sa RN4220 lethal, Mtb betalactam)
Cc1cccc(C(=O)NC2c3ccccc3CC2O)n1 (stereo not given)	none (no result: PfHsp40 rescue, BioA inh, Mtb betalactam)
O=C(NC1CCCc2c1cnn2-c1cc(F)cc(F)c1)c1cc[n+]([O-])cc1 (stereo not given)	none
C=CC1c2cccc(C)c2N(S(=O)(=O)c2ccc(C)cc2)C(c2ccc(OC(C)=O)cc2)C1(C#N)C#N (stereo not given)	none (no result: PfHsp40 rescue, BioA inh, Mtb betalactam)
N#Cc1ccc(CSc2ncnc3c2cnn3Cc2ccccc2)cc1	none
CCC(C)C1COCCS(=O)(=O)N1Cc1ccc(Br)cc1 (stereo not given)	none (no result: PfHsp40 rescue, BioA inh, Mtb betalactam)
Cc1nc(C)c(-c2csc(Nc3cccc(O)c3)n2)s1	none (no result: BioA inh)
Nc1nc2nccc(-c3ccc(Cl)cc3)n2n1	PfHsp40 rescue 184.5
Cc1cccc(Nc2nc(-c3sc(C)nc3C)cs2)c1	ugtP null kill 89.9
COc1ccc(N=C2SC(=Cc3cccs3)C(=O)N2CC(C)C)cc1	none (no result: PfHsp40 rescue, BioA inh, Mtb betalactam)
CCN1CCN(C(c2ccc(C(F)(F)F)cc2)c2ccc3cccnc3c2O)CC1 (stereo not given)	PfHsp40 rescue 59.6
NC1=NCC(c2ccccc2)N1CCc1cc(C(F)(F)F)cc(C(F)(F)F)c1 (stereo not given)	none (no result: PfHsp40 rescue, BioA inh, Mtb betalactam)
C[C@@]12C(=O)NCC(=O)N1C1c3cc(Br)ccc3OCC1C2c1ccccc1 (stereo not given in full)	none (no result: PfHsp40 rescue, BioA inh, Mtb betalactam)
CCOC(=O)C1C2COc3ccccc3C2N2C(=O)C(C)NC(=O)[C@@]12C (stereo not given in full)	none (no result: PfHsp40 rescue, BioA inh, Mtb betalactam)
CC(=NNC(=S)N1CCC1)c1ccccn1	PfHsp40 rescue 34 (no result: ugtP null kill, BioA inh, Sa RN4220 lethal, Mtb betalactam)
COc1cc(OC)c(OC)cc1/C=N/n1c(-c2n[nH]c3c2CCC3)n[nH]c1=S	PfHsp40 rescue 28 (no result: ugtP null kill, Sa RN4220 lethal)
COc1ccc(C2CC(c3ccc(Cl)cc3)=NN2c2ccc(S(N)(=O)=O)cc2)cc1 (stereo not given)	Sa RN4220 lethal 94.0 (no result: Mtb betalactam)
CCC(C)C(CN)NCC1(c2ccccc2)CC1 (stereo not given)	none (no result: PfHsp40 rescue, BioA inh, Mtb betalactam)
C#CCOCCOCCOCCNc1nc(N2CCN(C(=O)C(C)n3cc(CCCN=C(N)N)nn3)CC2)nc(N2CCN(C(=O)C(C(C)O)n3cc(CCCCN)nn3)CC2)n1 (stereo not given)	none (no result: PfHsp40 rescue, BioA inh, Mtb betalactam)
CC(C)CC(CN(N=O)C(Cc1ccccc1)CN(C)N=O)N(CCc1ccccc1)N=O (stereo not given)	none (no result: PfHsp40 rescue, BioA inh, Mtb betalactam)
N#CC1C(=N)Cc2ccccc2-c2ccccc21 (stereo not given)	PfHsp40 rescue 39 (no result: Mtb betalactam)
O=[N+]([O-])c1cc([N+](=O)[O-])c2oc(-c3ccccc3)c(Br)c2c1O	ugtP null kill 93.5, Sa RN4220 lethal 91.9 (no result: Mtb betalactam)
Oc1c(C(Nc2ccccn2)c2ccccn2)ccc2cccnc12 (stereo not given)	PfHsp40 rescue 63
CN(C)c1ccc(C=C2C(=O)NC(=O)N(CCc3ccc(F)cc3)C2=O)cc1	none (no result: PfHsp40 rescue, BioA inh, Mtb betalactam)
O=C1NCCCC1C(=O)NN=Cc1cc([N+](=O)[O-])ccc1O (stereo not given)	Sa RN4220 lethal 90.3 (no result: PfHsp40 rescue, BioA inh, Mtb betalactam)
O=C1NN(c2ccc(F)c(Cl)c2)C(=O)/C1=C\c1cccc(OC(=O)c2cccs2)c1	PfHsp40 rescue 85
COC(=O)C1CC1C(NS(=O)(=O)c1ccc2ccccc2c1)c1ccccc1 (stereo not given)	none (no result: PfHsp40 rescue, BioA inh, Mtb betalactam)
S=C(Nc1ccc2nsnc2c1)NC1CCCCC1	none (no result: BioA inh)
O=C(C#Cc1cccc([N+](=O)[O-])c1)c1ccccc1	ugtP null kill 98
Nc1ccc2c(c1)Cc1ccccc1-2	none
CC(=NNC(=S)N1CC2CCC(CC2)C1)c1nccs1	PfHsp40 rescue 126.3 (no result: ugtP null kill, BioA inh, Sa RN4220 lethal, Mtb betalactam)
CN(C)S(=O)(=O)c1ccc(N2CCCC2)c(C(=O)NNC(=O)c2ccccc2)c1	Sa RN4220 lethal 95
CC1CN(c2nc3ccccc3cc2-c2ccccc2)CC(C)O1 (stereo not given)	ugtP null kill 91.2 (no result: BioA inh)
Cc1c(N/N=C(\C#N)C(=O)c2ccc(Cl)cc2)c(=O)n(-c2ccccc2)n1C	PfHsp40 rescue 99.5 (no result: BioA inh)
CCn1c(CNc2ccc(Cl)cc2)nnc1SCc1ccc(Cl)cc1	PfHsp40 rescue 166
CCOC(=O)c1cc(CC)sc1NC(=O)C(c1ccccc1)c1ccccc1	ugtP null kill 89
Cc1ccc2ccc(C(Nc3ccccn3)c3ccccc3)c(O)c2n1 (stereo not given)	none
Cc1ccccc1NC(C)C(=O)N/N=C/c1ccccc1OCc1cccc(Br)c1 (stereo not given)	PfHsp40 rescue 35 (no result: ugtP null kill, Sa RN4220 lethal)
NCCCCC1CNC(=O)C(=O)N1CCc1cccc(F)c1 (stereo not given)	none (no result: PfHsp40 rescue, BioA inh, Mtb betalactam)
CC1COC(=O)C(Cc2ccc(F)cc2)CC=CCC(CC(=O)N(CCO)Cc2ccccc2)C(=O)N1 (stereo not given)	none (no result: PfHsp40 rescue, BioA inh, Mtb betalactam)
CC[C@@]12C(=O)N(c3ccc(OC)cc3)C(=O)N1C(c1ccc(Cl)cc1)C1C(=O)N(C3CCCCC3)C(=O)C12 (stereo not given in full)	none (no result: PfHsp40 rescue, BioA inh, Mtb betalactam)
